# In PubChem BioAssay:
# Activity calls are given as the source filed them.
# What was measured:
# [1] = tested on: Plasmodium falciparum Sir2 (PF13_0152, Sir2A); experiment: Plasmodium falciparum Sir2A binding compounds – biochemical, small-molecule microarray, 635 nm fluorescence, primary screen (AID 1098); details: fluorescence 635 nm, higher = more signal;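 note: score merges spot fluorescence intensity with its signal-to-noise ratio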
# [2] = probe aDKK1 binding to arrayed compounds – biochemical, biotinylated probe, 635/667 nm fluorescence, primary screen (AID 1099); details: small-molecule microarray, higher = more signal;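 note: score merges 667nm spot fluorescence with signal to noise across triplicate slides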
# [3] = probe aCHRDL2 binding to arrayed compounds – biochemical, biotinylated probe, 635/667 nm fluorescence, primary screen (AID 1100); details: small-molecule microarray, higher = more signal
# [4] = change in splice reporter luminescence, either direction, cell-based, HEK293, spliceosome inhibition project, primary screen (AID 1101); details: HEK293 splicing luciferase reporter, 24 h, higher = more signal, called active from +8 up or from −8 down;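 note: HEK293 cells carrying a splicing-competent luciferase reporter gene; test concentration not given here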
# [5] = biological target: Fibroblast growth factor 10 (Homo sapiens) (UniProt O15520); experiment: compounds binding fibroblast growth factor 10 – biochemical, small-molecule microarray, 635 nm fluorescence, primary screen (AID 1102); details: FGF10 binding, fluorescence 635 nm, higher = more signal
# [6] = tested on: glycogen synthase kinase-3 (GSK3A per assay name; protocol says GSK3B); experiment: compounds binding glycogen synthase kinase-3 – biochemical, small-molecule microarray, 635 nm fluorescence, GSK3A, primary screen (AID 1103); details: fluorescence 635 nm, higher = more signal; note: the record names both GSK3A and GSK3B
# [7] = biological target: Epidermal growth factor receptor (Homo sapiens) (UniProt P00533); experiment: compounds binding epidermal growth factor receptor – biochemical, small-molecule microarray, 635 nm fluorescence, primary screen (AID 1104); details: EGFR binding, higher = more signal;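 note: score merges 667 nm emission intensity with spot signal to noise over triplicate slides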
# [8] = biological target: Follistatin-related protein 3 (Homo sapiens) (UniProt O95633); experiment: compounds binding follistatin-related protein 3 – biochemical, small-molecule microarray, 635 nm fluorescence, primary screen (AID 1105); details: FSTL3 binding, higher = more signal;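 note: score merges emission near 667 nm and signal to noise per printed spot across three slides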
# [9] = biological target: Dickkopf-related protein 1 (Homo sapiens) (UniProt O94907); experiment: small molecules binding DKK1 protein – biochemical, small-molecule microarray, 635 nm fluorescence scan, primary screen (AID 1106); details: higher = more signal;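 note: score merges emission near 667 nm with signal to noise over three replicate slides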
# [10] = tested on: Inhibin beta A chain (activin A); experiment: small molecules binding activin A – biochemical, small-molecule microarray, 635 nm fluorescence scan, primary screen (AID 1107); details: INHBA, higher = more signal;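 note: mouse activin A protein probed at 4.33 µg/mL on printed slides; score merges bound-protein fluorescence near 667 nm with spot signal-to-noise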
# [11] = tested on: Human papillomavirus type 1a protein E7 (residues 44-93); experiment: small molecules binding HPV E7 44-93 – biochemical, small-molecule microarray, residues 44-93, 635 nm fluorescence, primary screen (AID 1108); details: fluorescence 635 nm, higher = more signal;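 note: E7 fragment applied at 1 µg/mL in TBST for 1 h at 4 C; score combines spot fluorescence with its signal to noise ratio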
# [12] = hepatitis C replication reporter changes, two-sided – Huh7 cells, luciferase reporter, HCV replication inhibitor project, primary screen (AID 1109); details: Huh7 HCV replicon luciferase reporter, 48 h; higher = more signal;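 note: huh7 hepatoma cells harbouring a luciferase neomycin HCV replicon reporter; luciferase luminescence as measure of HCV replicon replication; test concentration not given here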
# [13] = biological target: Left-right determination factor 2 (Homo sapiens) (UniProt O00292); experiment: small molecules binding LEFTY2 protein – biochemical, small-molecule microarray, 635 nm fluorescence scan, primary screen (AID 1110); details: higher = more signal
# [14] = biological target: Calmodulin-1 (Homo sapiens) (UniProt P0DP23); experiment: small molecules binding calmodulin-1 with EGTA – biochemical, small-molecule microarray, Cy5-labelled CALM1, profiling panel (AID 1111); details: Cy5-CALM1 binding fluorescence, higher = more signal;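 note: labelled calmodulin applied in Tris saline Tween buffer holding calcium plus EGTA and DTT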
# [15] = biological target: Calmodulin-1 (Homo sapiens) (UniProt P0DP23); experiment: small molecules binding Ca-loaded calmodulin-1 – biochemical, small-molecule microarray, Cy5-labelled CALM1, plus calcium, artefact control for SMM control-protein annotation, profiling panel (AID 1112); details: Cy5-CALM1 binding fluorescence, higher = more signal;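 note: score merges spot fluorescence with signal to noise from triplicate slides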
# [16] = probe aWnt5a binding to arrayed compounds – biochemical, biotinylated probe, 635/667 nm fluorescence, primary screen (AID 1113); details: small-molecule microarray, higher = more signal;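 note: score merges 667 nm fluorescence intensity with signal-to-noise per printed feature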
# [17] = probe aShh binding to arrayed compounds – biochemical, biotinylated probe, 635/667 nm fluorescence, primary screen (AID 1114); details: small-molecule microarray, higher = more signal;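 note: probe is biotin-labelled aShh protein from a stem cell growth factor screen; measures binding of labelled protein to compounds printed on the slide; score merges feature fluorescence at 667 nm with signal-to-noise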
# [18] = probe aNog binding to arrayed compounds – biochemical, biotinylated probe, 635/667 nm fluorescence, primary screen (AID 1115); details: small-molecule microarray, higher = more signal;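 note: probe is biotinylated aNog protein used at 0.15 µg/mL for 1 h at 4 C; z-score combines 667 nm fluorescence of each spot with its signal to noise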
# [19] = biological target: Torsin-1A-interacting protein 1 (Homo sapiens) (UniProt Q5JTV8); experiment: compound microarray binding of lysate hLAP1 – cell lysate, small-molecule microarray, COS7 lysate, 635/667 nm fluorescence, primary screen (AID 1116); details: 635 nm fluorescence, higher = more signal
# [20] = biological target: Alpha-bungarotoxin (Bungarus multicinctus) (UniProt P60615); experiment: compounds binding labelled alpha-BTX control protein – biochemical, small-molecule microarray, Alexa647 label, 635/667 nm fluorescence, artefact control for SMM control protein annotation, profiling panel (AID 1117); details: alpha-BTX-A647 binding fluorescence, higher = more signal
# Alpha-bungarotoxin (Bungarus multicinctus), sequence (P60615 whole entry, looked up): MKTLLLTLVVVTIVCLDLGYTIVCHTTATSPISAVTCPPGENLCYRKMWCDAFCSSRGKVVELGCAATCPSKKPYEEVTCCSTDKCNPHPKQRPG
# Left-right determination factor 2 (Homo sapiens), sequence (O00292 whole entry, looked up): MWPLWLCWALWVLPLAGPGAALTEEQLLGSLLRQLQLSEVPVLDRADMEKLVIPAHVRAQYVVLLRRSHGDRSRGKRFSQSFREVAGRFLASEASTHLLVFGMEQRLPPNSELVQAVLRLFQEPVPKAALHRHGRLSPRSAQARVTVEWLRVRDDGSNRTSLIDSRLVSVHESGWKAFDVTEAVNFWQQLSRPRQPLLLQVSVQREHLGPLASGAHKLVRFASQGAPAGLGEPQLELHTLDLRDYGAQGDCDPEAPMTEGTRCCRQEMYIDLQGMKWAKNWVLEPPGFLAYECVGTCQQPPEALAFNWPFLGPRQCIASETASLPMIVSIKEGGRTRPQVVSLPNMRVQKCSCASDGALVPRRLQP
# Fibroblast growth factor 10 (Homo sapiens), sequence (O15520 whole entry, looked up): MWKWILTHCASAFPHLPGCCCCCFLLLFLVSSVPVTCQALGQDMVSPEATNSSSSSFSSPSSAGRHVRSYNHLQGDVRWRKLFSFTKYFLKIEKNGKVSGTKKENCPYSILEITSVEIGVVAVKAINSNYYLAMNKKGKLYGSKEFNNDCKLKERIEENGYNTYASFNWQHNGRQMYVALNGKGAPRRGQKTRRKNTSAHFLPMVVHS
# Dickkopf-related protein 1 (Homo sapiens), sequence (O94907 whole entry, looked up): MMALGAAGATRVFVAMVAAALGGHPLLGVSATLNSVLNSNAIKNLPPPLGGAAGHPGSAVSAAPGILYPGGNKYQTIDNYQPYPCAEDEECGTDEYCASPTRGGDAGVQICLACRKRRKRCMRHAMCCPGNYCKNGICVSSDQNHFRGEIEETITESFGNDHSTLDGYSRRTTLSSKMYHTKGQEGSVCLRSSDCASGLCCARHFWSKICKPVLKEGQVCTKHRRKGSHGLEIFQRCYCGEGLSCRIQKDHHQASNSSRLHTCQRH
# Torsin-1A-interacting protein 1 (Homo sapiens), sequence (Q5JTV8 whole entry, looked up): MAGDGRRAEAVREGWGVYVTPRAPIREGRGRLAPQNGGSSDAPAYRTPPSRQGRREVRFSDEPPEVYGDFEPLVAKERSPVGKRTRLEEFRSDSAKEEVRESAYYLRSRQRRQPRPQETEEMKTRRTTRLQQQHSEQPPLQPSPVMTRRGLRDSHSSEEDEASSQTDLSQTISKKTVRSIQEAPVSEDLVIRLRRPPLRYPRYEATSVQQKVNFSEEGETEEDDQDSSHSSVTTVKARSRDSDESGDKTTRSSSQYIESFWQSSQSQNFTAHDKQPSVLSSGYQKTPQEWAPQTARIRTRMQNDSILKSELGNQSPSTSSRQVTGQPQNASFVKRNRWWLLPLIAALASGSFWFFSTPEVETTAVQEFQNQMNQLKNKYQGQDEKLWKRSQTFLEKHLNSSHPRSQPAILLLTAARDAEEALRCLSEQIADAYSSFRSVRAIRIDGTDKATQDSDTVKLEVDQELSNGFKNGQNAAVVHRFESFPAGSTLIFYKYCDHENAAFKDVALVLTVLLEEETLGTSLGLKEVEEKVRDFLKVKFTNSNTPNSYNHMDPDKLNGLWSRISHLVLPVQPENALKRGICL
# Epidermal growth factor receptor (Homo sapiens), sequence (P00533 whole entry, looked up): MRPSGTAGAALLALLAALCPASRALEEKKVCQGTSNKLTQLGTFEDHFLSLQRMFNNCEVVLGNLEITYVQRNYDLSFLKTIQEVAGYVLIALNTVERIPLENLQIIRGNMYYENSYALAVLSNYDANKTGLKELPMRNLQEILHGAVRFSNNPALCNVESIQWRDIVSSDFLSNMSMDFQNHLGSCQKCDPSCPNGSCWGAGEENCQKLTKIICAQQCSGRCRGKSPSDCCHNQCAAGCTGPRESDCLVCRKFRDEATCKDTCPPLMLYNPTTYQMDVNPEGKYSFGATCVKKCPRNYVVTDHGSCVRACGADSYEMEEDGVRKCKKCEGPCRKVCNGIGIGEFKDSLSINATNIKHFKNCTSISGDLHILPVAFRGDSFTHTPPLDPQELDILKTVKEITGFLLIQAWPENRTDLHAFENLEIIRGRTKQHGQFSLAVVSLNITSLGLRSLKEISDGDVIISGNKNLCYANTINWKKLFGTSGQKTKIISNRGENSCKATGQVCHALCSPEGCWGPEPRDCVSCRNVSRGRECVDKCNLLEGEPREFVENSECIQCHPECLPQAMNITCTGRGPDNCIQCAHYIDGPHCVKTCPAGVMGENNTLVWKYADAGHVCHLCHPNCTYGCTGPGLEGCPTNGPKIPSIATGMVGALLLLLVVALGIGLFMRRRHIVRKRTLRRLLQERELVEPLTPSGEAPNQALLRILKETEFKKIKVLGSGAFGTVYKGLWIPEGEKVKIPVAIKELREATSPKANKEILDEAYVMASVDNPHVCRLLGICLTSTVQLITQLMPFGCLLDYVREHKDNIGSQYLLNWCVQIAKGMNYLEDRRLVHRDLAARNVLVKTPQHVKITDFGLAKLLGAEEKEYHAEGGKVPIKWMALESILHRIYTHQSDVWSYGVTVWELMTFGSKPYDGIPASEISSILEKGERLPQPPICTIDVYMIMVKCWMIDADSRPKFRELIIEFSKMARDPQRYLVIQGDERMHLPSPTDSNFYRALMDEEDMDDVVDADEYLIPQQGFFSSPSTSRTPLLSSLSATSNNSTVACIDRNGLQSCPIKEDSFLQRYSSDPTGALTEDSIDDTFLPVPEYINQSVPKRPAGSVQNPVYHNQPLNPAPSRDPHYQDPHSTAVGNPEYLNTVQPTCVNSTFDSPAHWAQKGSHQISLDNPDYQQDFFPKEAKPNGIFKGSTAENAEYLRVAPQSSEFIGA
# Follistatin-related protein 3 (Homo sapiens), sequence (O95633 whole entry, looked up): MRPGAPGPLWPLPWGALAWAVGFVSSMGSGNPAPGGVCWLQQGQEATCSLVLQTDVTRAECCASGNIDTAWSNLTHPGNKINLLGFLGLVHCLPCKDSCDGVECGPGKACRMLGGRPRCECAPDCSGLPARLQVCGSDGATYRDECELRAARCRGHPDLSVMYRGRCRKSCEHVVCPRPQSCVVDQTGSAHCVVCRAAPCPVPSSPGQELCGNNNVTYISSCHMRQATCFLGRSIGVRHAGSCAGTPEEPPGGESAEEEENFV
Structure (SMILES),composite z-score [1],composite z-score [2],composite z-score [3],z-score [4],composite z-score [5],composite z-score [6],composite z-score [7],composite z-score [8],composite z-score [9],composite z-score [10],composite z-score [11],z-score [12],composite z-score [13],composite z-score [14],composite z-score [15],composite z-score [16],composite z-score [17],composite z-score [18],composite z-score [19],composite z-score [20]
C=CCNC(=O)[C@H]1[C@@H]2C(=O)O[C@@H](c3ccccc3)[C@@H](c3ccccc3)N2[C@@H](c2ccc(O)cc2)[C@]12C(=O)Nc1ccc(C#CC3(O)CCCCCC3)cc12,1.38,0.0898,0.105,0.558 (inactive),0.155,0.373,-0.612,-0.0182,0.0926,0.697,0.903,-0.979,0.405,0.823,0.215,-0.036,0.0358,0.557,0.854,0.448
O=C1N(Cc2ccccc2)Cc2ccccc2[C@@H]2OC(c3ccc(OCCCO)cc3)=N[C@]12CCS(=O)(=O)c1ccccc1,0.596,-0.0422,1.05,0.0631 (inactive),1.04,0.309,0.607,0.291,-0.222,0.772,1.4,-1.84,0.347,0.729,0.264,-0.0758,0.265,-0.319,-0.0362,1.37
CC(=O)NCCCC[C@@H]1NC(=O)[C@@H]2C[C@H](C(=O)NCCCC[N+](C)(C)C)[C@H](c3ccc(O)cc3)N2C1=O,1.46,-0.151,-0.295,-1.47 (inactive),1.33,0.301,0.753,1.47,1.76,-0.261,0.364,-0.307,1.35,-0.206,0.32,-0.0758,0.366,0.33,1.06,1.57
CN(C)C(=O)[C@@]1(CCS(=O)(=O)c2ccccc2)N=C(c2ccc(OCCCO)cc2)O[C@H]1c1ccccc1,1.32,0.415,0.854,2.27 (inactive),0.961,1.29,-0.806,0.455,-0.94,0.54,1.46,-1.76,-0.757,1.47,0.759,0.16,0.207,0.812,1.84,1.9
CN(C)C(=O)[C@@]1(Cc2ccccc2CN=[N+]=[N-])N=C(c2ccc(OCCCO)cc2)O[C@H]1c1ccccc1CN=[N+]=[N-],1.03,0.832,0.915,1.2 (inactive),0.871,-0.581,-0.167,-0.0464,-0.687,0.846,1.27,-2.63,-0.462,1.69,1,0.0655,0.551,0.771,1.56,1.11
COCCOC(=O)N1C(=O)[C@@]2(c3cc(C#CC4=CCCCC4)ccc31)[C@H](c1ccc(OCCO)cc1)N1[C@H](c3ccccc3)[C@H](c3ccccc3)OC(=O)[C@H]1[C@@H]2C(=O)N1CCN(c2ncccn2)CC1,0.28,0.0367,0.262,0.515 (inactive),1.34,1.3,0.494,0.866,0.605,0.783,1.05,-0.807,0.671,0.623,0.189,-0.034,-0.0146,0.759,0.835,0.418
O=C1C2C=CC(C(O)c3ccc(F)cc3)N(n3cnnc3)C2C(=O)N1Cc1ccccc1 (stereo not given),-0.284,0.158,0.384,-0.284 (inactive),-0.429,-0.858,-0.273,-0.0469,-0.44,1.12,-0.305,-0.574,-0.856,-0.171,0.451,-0.0781,-0.203,0.146,0.419,-0.39
O=C1O[C@H](c2ccccc2)[C@H](c2ccccc2)N2[C@H]1[C@@H](C(=O)Nc1nc3ccccc3s1)[C@]1(C(=O)Nc3ccc(C#CCCO)cc31)[C@H]2c1ccc(O)cc1,0.915,0.39,0.673,-0.285 (inactive),0.929,0.88,0.591,0.763,0.198,0.635,1.4,-0.829,0.691,0.628,-0.0808,-0.0519,-0.0035,-0.28,0.799,0.369
COc1ccccc1CN1C(=O)c2ccccc2[C@](Cc2ccccc2I)(C(=O)NCC(F)(F)F)[C@@H]1c1ccc(CO)cc1,1.31,0.984,0.854,0.377 (inactive),0.7,1.29,-0.24,1.1,-0.532,0.513,0.905,-1.16,-0.201,2.03,0.731,0.0559,-0.106,0.0286,1.42,1.36
CCOC(=O)C1=CC[C@@H](c2cccc(Cl)c2)N(S(=O)(=O)c2ccc(C)cc2)C1,0.925,0.419,0.877,-2.03 (inactive),0.674,0.0076,0.101,-0.0034,0.0677,0.539,0.412,-1.76,-0.326,1.06,0.573,-0.232,-0.0035,0.424,2.68,0.703
CC(CO)N1C(=O)[C@@H]2[C@H]3C(=O)OCC=C[C@H]3OC23C=CCN(CCN2CCOCC2)C(=O)[C@@H]13 (stereo not given in full),1.12,-0.373,-0.646,0.497 (inactive),-0.199,0.248,-0.101,0.152,0.439,0.777,-0.186,0.606,-0.396,-0.998,-1.55,-0.144,-0.309,-0.5,-0.469,-0.245
